Only some compounds are listed: those with a hit (about 2.3% of all), similar ones and a draw of the others.
A549 tox: Nrf2 qHTS screen for inhibitors: counterscreen for cytotoxicity. A549 ARE-Fluc cells, CellTiter-Fluor viability, 18-24 h. Potency, µM (top dose mostly 46 µM), for the others: top-dose activity change, negative = cytotoxicity, actives largely listed as inhibitors. hit rate 0.16% among 390,000. AID 504648, 2011; further: potency means the concentration at half of the fitted maximal effect; on the % scale 0 is the no-effect control and ±100 the full control effect
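A549 ARE_Fluc cells in 5% FBS OPTI-MEM were exposed to compounds in concentration-response for 18-24 h at 37 deg C. Viability was read by CellTiter-Fluor fluorescence (Ex 405/Em 525) after 30 min, before the luciferase read.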
IL-2 act: qHTS of IL-2 Activators; IL-2 activation reporter assay, cell-based qHTS; stimulated with anti-CD3/CD4/CD28 beads; in transgenic mouse T cells; activation, % (series mostly up to about 46 µM); hit rate 0.065% among 360,000; AID 652025, 2013; in the data active means activation above about 50%; inconclusive means mostly about 30% to 49%; further: 0% is about no effect
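Quantitative HTS in unstimulated transgenic mouse T cells, with memory T cells as non-tolerant control and PMA/ionomycin as tolerance-bypass control. Compound pretreatment lasted 60 minutes before 18 h bead stimulation; EGFP/DsRed fluorescence read.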
Nrf2 activator: qHTS of Nrf2 Activators; AREc32 ARE-luciferase reporter (MCF7-derived line), luminescence, 24 h; Potency, µM (series often up to 46.1 µM), for inactives: top-dose activation, most hits filed as activators; hit rate 0.31% among 410,000; AID 624171, 2012; further: potency means the concentration at half of the fitted maximal effect; % of control where 0% means no effect; nearly all actives have a fitted effect of over 65% in size
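Reporter line AREc32 (ARE-Fluc), seeded overnight in OPTI-MEM with 5% FBS; compound pin-transferred, 24 hr at 37 deg C, 5% CO2; luminescent read-out.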
Nrf2 block: Nrf2 qHTS screen for inhibitors; A549 ARE-Fluc reporter, luciferase luminescence, 18-24 h; Potency, µM (titrated, usually from 46 µM), for the others: top-dose activity change, negative = inhibition, usual class: inhibitors; hit rate 2.1% among 360,000; AID 504444, 2011; further: potency means the concentration at half of the fitted maximal effect; on the % scale 0 is the no-effect control and ±100 the full control effect; nearly all actives have a fitted effect of over 60% in size
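Cells were seeded and rested 2 h, then exposed to compounds for 18-24 h. CellTiter-Fluor was read first as a viability measure. BugLite was added 15 min before the final luminescent read of ARE-luciferase activity in A549 cells.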
An asterisk follows results filed as active. Unless noted, the call rests on the fitted dose curve; in most records, active means well fitted curve in the direction sought with a large enough effect; inconclusive means small, poorly fitted or top-dose-only effect, or another doubt; inactive means no such curve, though single readings can be large; an effect the other way counts as inactive or inconclusive.

How did CC[n+]1c(/C=C/Nc2ccccc2)sc2ccccc21 do in these assays?
A549 tox: -8%; IL-2 act: -3; Nrf2 activator: 4%; Nrf2 block: -25%

How did Nc1nc(-c2ccco2)nn1C(=O)c1ccc(F)cc1 do in these assays?
A549 tox: 4%; IL-2 act: 0; Nrf2 activator: -1%; Nrf2 block: 18µM*

How did c1ccc(-c2nc(-c3ccco3)n3ccccc23)cc1 do in these assays?
A549 tox: 5%; IL-2 act: -1; Nrf2 activator: 11µM*; Nrf2 block: 3%

Results for [O-][n+]1onc2c1CCc1c-2nn(-c2ccccc2Cl)[n+]1[O-] ?
A549 tox: -3%; IL-2 act: -3; Nrf2 activator: inconclusive; Nrf2 block: inconclusive

What do the screens show for `O=C(/C=C/c1ccccc1Br)c1ccc2c(c1)OCO2`?
A549 tox: 8%; IL-2 act: -5; Nrf2 activator: inconclusive; Nrf2 block: inconclusive

What do the screens show for `CCOc1ccccc1CNC(=O)c1ccc(NC(=O)N2CCSc3ncccc32)cc1`?
A549 tox: 2%; Nrf2 activator: 1%; Nrf2 block: 18µM*

How did Cc1ccc(S(=O)(=O)Nc2ccccc2N=Cc2ccc([N+](=O)[O-])cc2[N+](=O)[O-])cc1 do in these assays?
A549 tox: -4%; IL-2 act: -7; Nrf2 activator: 14µM*; Nrf2 block: 0%

Results for COc1ccc(-c2sc3ccc(N4CCOCC4)cc3c2C#CC2(O)CCCCC2)cc1 ?
A549 tox: -6%; IL-2 act: 0; Nrf2 activator: 6%; Nrf2 block: -26%

What do the screens show for `CC(NC(=O)CN1C(=O)NC(Cc2ccccc2)(Cc2ccccc2)C1=O)C12CC3CC(CC(C3)C1)C2` (stereo not given)?
A549 tox: inconclusive; IL-2 act: -1; Nrf2 activator: -1%; Nrf2 block: 26µM*

What do the screens show for `COC(=O)c1nc(N2CCN(S(=O)(=O)c3ccc(C)cc3)CC2)c2ccccc2n1`?
A549 tox: 1%; Nrf2 block: 9%

Results for Cc1nn(C)c2c1c(C(F)(F)F)cc(=O)n2CC(=O)NCc1ccc(OC(C)C)cc1 ?
A549 tox: 7%; Nrf2 activator: 1%; Nrf2 block: -22%

Results for N#Cc1ccccc1Cn1cc(/C=N/Nc2ccc([N+](=O)[O-])cn2)c2ccccc21 ?
A549 tox: inconclusive; IL-2 act: 74*; Nrf2 activator: -1%; Nrf2 block: inconclusive

What do the screens show for `Cc1noc(C)c1-c1ccc2ncnc(NCc3cccc(-c4ccccc4)c3)c2c1`?
A549 tox: -14%; Nrf2 block: 7.3µM*

Results for O=C(Nc1ncccc1O)c1ccc(S(=O)(=O)Nc2ccccc2)cc1 ?
A549 tox: 0%; IL-2 act: 0; Nrf2 activator: 11µM*; Nrf2 block: -21%

What do the screens show for `COc1cccc(NC(=O)CN(C)C(=O)CCC(=O)c2cc(C)sc2C)c1`?
A549 tox: -7%; IL-2 act: -2; Nrf2 activator: 0%; Nrf2 block: -19%

How did Cc1ccc(/C(=N\O)c2oc3c(C)c4oc(=O)cc(C)c4cc3c2C)cc1 do in these assays?
A549 tox: inconclusive; IL-2 act: -4; Nrf2 activator: 0%; Nrf2 block: 23µM*

How did CCCNC(=O)Cn1c(SCc2ccccc2C)nc2ccncc21 do in these assays?
A549 tox: -2%; Nrf2 block: 14%

How did O=C(OCC#CCSc1nnc(-c2c[nH]c3ccccc23)o1)c1ccc(F)cc1 do in these assays?
A549 tox: -6%; Nrf2 block: 8%

How did COc1ccc(-n2ncc3c(=O)n(CC(=O)N4c5ccccc5CC4C)cnc32)cc1 (stereo not given) do in these assays?
A549 tox: inconclusive; IL-2 act: 0; Nrf2 activator: 0%; Nrf2 block: 8.2µM*

How did COc1ccc(NS(=O)(=O)c2ccc(C(=O)N3CCN(Cc4ccccc4)CC3)cc2)cc1 do in these assays?
A549 tox: -9%; IL-2 act: -2; Nrf2 activator: 0%; Nrf2 block: 21µM*

What do the screens show for `COc1ccc2[nH]c3c(c2c1)CCN1C(=O)N([C@@H](C)C(=O)NCCc2ccc(OC)c(OC)c2)C(=O)[C@]31C`?
A549 tox: 6%; IL-2 act: -1; Nrf2 activator: 5%; Nrf2 block: inconclusive

Results for O=C1c2cccc3cc([N+](=O)[O-])cc(c23)C(=O)N1/N=C/c1ccc(O)cc1O ?
A549 tox: 23µM*; IL-2 act: 2; Nrf2 activator: 28%; Nrf2 block: inconclusive

Screening results: PubChem BioAssay, National Center for Advancing Translational Sciences (NCATS)
